697 NFkB inh: lowers PMA/ionomycin-induced NF-kB signal in 697 B cells | 697 B-cell NF-kB luciferase reporter, 16 h | inhibition, % at 4 µM | AID 435022 | 330,000 tested, 0.33% active; in the data active means inhibition above about 35%
Jurkat NFkB inh: inhibitors of the PMA/ionomycin-induced NF-kB reporter in Jurkat cells; 330,000 tested, 0.53% active; inhibition, % at 4 µM; PMA/ionomycin-induced NF-kB luciferase reporter, luminescence; AID 435003; in the data active means inhibition above about 50%
Gli-Sufu block: antagonists of Gli-Sufu signaling; Sufu-KO-LIGHT fibroblasts, Gli luciferase reporter luminescence; 340,000 tested, 0.74% active; inhibition, % at 5 µM;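 active means inhibition above about 55%, limit read from the data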
GalR3 antag: antagonists of human GalR3; O60755; HEK293 GalR3-CNG cAMP membrane potential fluorescence; galR3 body fused to GalR1 C-terminus; inhibition, % at 3 µM; 360,000 tested, 0.44% active;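 active means inhibition above the screen-wide average plus 3 SD, cut at about 13% in these data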;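 further: forskolin and galanin both at EC90 stimulate the cells; cAMP rise reported by CNG channel membrane potential dye signal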
Target sequence (O60755 1-299 limits assumed): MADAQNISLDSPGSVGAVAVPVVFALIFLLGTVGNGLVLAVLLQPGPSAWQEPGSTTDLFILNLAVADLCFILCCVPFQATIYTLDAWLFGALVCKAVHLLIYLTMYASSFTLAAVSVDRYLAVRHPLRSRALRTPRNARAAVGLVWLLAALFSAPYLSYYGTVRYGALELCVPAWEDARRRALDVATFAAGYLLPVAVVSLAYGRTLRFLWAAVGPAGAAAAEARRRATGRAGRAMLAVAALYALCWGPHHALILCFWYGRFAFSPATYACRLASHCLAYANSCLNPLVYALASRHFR
NR2F2 inh: NR2F2 (human) inhibition, primary screen. P24468. HEK293T NGFI-A luciferase reporter, luminescence. inhibition, % at 8.6 µM. 370,000 tested, 0.7% active. AID 686940;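 active means inhibition above a per-plate cutoff, mean inhibition of test wells between control levels plus 3 SD, cut at about 38% in these data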;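 further: cells cotransfected with COUP-TFII expression vector driving the NGFI-A reporter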
Target sequence (P24468 whole entry, looked up): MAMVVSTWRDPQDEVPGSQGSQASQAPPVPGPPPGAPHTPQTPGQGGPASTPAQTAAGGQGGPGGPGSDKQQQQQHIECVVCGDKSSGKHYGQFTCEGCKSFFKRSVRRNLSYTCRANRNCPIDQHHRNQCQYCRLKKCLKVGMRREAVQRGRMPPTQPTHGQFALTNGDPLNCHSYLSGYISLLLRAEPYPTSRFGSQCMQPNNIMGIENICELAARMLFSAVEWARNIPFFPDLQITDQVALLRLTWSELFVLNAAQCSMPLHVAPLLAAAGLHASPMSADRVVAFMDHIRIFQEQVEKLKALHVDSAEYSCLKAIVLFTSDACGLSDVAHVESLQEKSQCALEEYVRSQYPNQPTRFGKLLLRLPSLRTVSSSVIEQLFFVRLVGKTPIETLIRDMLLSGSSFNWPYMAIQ
Gli antag conf: Gli-SUFU antagonism confirmation, single concentration. shares compounds with Gli-Sufu block. Sufu-KO-LIGHT cells, Gli luciferase reporter, luminescence. inhibition, % at 5 µM. 2,500 tested, 40% active. AID 602428;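 active means mean inhibition at 5 µM reaching about 45%, limit read from the data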
SufuKO cytotox: counter-screen for Gli-SUFU antagonists: cytotoxicity | shares compounds with Gli-Sufu block | Sufu-KO-LIGHT cells cytotoxicity, ATP luminescence | cytotoxicity, % at 5 µM | 2,500 tested, 32% active | AID 651994;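 active means mean cytotoxicity at 5 µM above about 25%, limit read from the data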;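 further: cells exposed to compound overnight for roughly 16 to 18 hours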
Wnt3a cs: inhibits Wnt3a reporter, counter-screen for Gli-SUFU antagonists | shares compounds with Gli-Sufu block | Wnt-LIGHT cells, Wnt3a-driven luciferase reporter, luminescence | inhibition, % at 6.25 µM | 2,500 tested, 20% active | AID 651995;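 active means mean inhibition above about 25%, limit read from the data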
GalR3 conf: confirmation of human galanin receptor 3 antagonists. shares compounds with GalR3 antag. 1,600 tested, 59% active. inhibition, % at 3 µM. HEK293 GalR3 CNG cAMP biosensor, membrane potential fluorescence; galR3 fused to GalR1 carboxy tail; challenged with forskolin and galanin at EC90. AID 652245;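 active means inhibition above the primary screen's cutoff, the mean inhibition of all screened compounds plus 3 SD, cut at about 13% in these data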
HEK-CNG parental: acts as nonspecific agonist in parental HEK-CNG cells; 1,600 tested, 10% active; activation, % at 3 µM; AID 652268; HEK293-CNG parental cells, cAMP membrane potential fluorescence; normalised: DMSO wells 0%, forskolin wells 100%; shares compounds with GalR3 antag; in the data active means activation above about 1.3%
Gal4-VP16 ctr: counter-screen for COUP-TFII antagonists: inhibitors of VP16; 2,500 tested, 25% active; AID 687007; inhibition, % at 8.5 µM; shares compounds with NR2F2 inh; HEK293 Gal4-VP16 luciferase reporter, luminescence; in the data active means inhibition above about 13%
NR2F2 inh conf: confirmation of human COUP-TFII (NR2F2) inhibitors; shares compounds with NR2F2 inh; HEK293 NGFI-A luciferase reporter, luminescence; inhibition, % at 8.5 µM; 2,500 tested, 45% active;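 active means mean inhibition over three repeats above a set limit taken from the earlier primary screen, cut at about 38% in these data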
Of the large screens only hits and unclear results are named; the others gave an inactive call (follow-up assays come after a bar, where shown). Compounds with a hit are over-represented: about 2% of the library has one in this group of screens.

O=C(CCN1C(=O)/C(=C/c2ccccc2F)SC1=S)NCCCN1CCOCC1	none
O=C(O)Cc1csc(-c2ccccc2)n1	none
Cc1cc2cc(CN(CC3CCCO3)C(=S)Nc3ccccc3)c(=O)[nH]c2cc1C (stereo not given)	Gli-Sufu block 63 | Gli antag conf 80 | SufuKO cytotox 50 | Wnt3a cs inactive
Cc1ccc(S(=O)(=O)c2nc(S(=O)(=O)c3ccc(C)cc3)c(N3CCN(CCO)CC3)s2)cc1	Gli-Sufu block 55 | Gli antag conf inactive | SufuKO cytotox inactive | Wnt3a cs 62
O=C(/C=C/c1cccc2ccccc12)c1ccncc1	NR2F2 inh 40 (no result: 697 NFkB inh, Jurkat NFkB inh) | Gli antag conf 47 | SufuKO cytotox 37 | Wnt3a cs inactive | Gal4-VP16 ctr inactive | NR2F2 inh conf inactive
CCOC(=O)c1ccc(NC(=O)Nc2ccc(F)cc2)cc1	none
NS(=O)(=O)c1ccc(NC(=O)CSC2=NC(=O)C(c3ccccc3)C(=O)N2)cc1 (stereo not given)	Gli-Sufu block 87.8 | Gli antag conf inactive | SufuKO cytotox inactive | Wnt3a cs inactive
CCN(CC)S(=O)(=O)c1cc(NC(=O)CNc2cccc(S(=O)(=O)N3CCOCC3)c2)ccc1C	Gli-Sufu block 95, GalR3 antag 93, NR2F2 inh 56 | Gli antag conf 46 | SufuKO cytotox 36 | Wnt3a cs inactive | GalR3 conf 116 | HEK-CNG parental inactive | Gal4-VP16 ctr inactive | NR2F2 inh conf 54
COCC(=O)Nc1ncc(S(=O)(=O)c2ccc([N+](=O)[O-])cc2)s1	none
CN(Cc1nccs1)C(=O)c1cc(COc2cccc3cnccc23)on1	Gli-Sufu block 58, NR2F2 inh 54 | Gli antag conf inactive | SufuKO cytotox inactive | Wnt3a cs inactive | Gal4-VP16 ctr inactive | NR2F2 inh conf 47
C[n+]1c2n(c3ccccc31)N=C(c1ccc(Cl)cc1)CS2	Gli-Sufu block 61, NR2F2 inh 54 | Gli antag conf 66 | SufuKO cytotox 37 | Wnt3a cs inactive | Gal4-VP16 ctr inactive | NR2F2 inh conf inactive
CCCCN1CCS(=O)(=O)N(Cc2cn(Cc3cccc(Cl)c3)nn2)C(C(=O)OC)C1 (stereo not given)	none (no result: 697 NFkB inh, Jurkat NFkB inh, Gli-Sufu block, GalR3 antag)
N=c1c2c(n(Cc3ccc(F)cc3)c3c1CCC3)CCCC2	Gli-Sufu block 66, NR2F2 inh 39 | Gli antag conf 69 | SufuKO cytotox inactive | Wnt3a cs inactive | Gal4-VP16 ctr inactive | NR2F2 inh conf inactive
O=C(Cc1ccccc1F)Nc1nnc(-c2cccnc2)s1	none (no result: 697 NFkB inh, Jurkat NFkB inh, Gli-Sufu block, GalR3 antag)
Nc1nn(-c2ccccc2)c(N)c1N=Nc1ccccc1	none
Cc1nc2ccccc2c2oc(C(=O)N3CCN(C4CCCCC4)CC3)cc12	NR2F2 inh 42 | Gli antag conf 46 | SufuKO cytotox inactive | Wnt3a cs inactive | Gal4-VP16 ctr inactive | NR2F2 inh conf inactive
COc1cccc(C2C3=C(CC(C)(C)CC3=O)Nc3cc4c(cc32)OCO4)c1 (stereo not given)	none
C#CCOCCOCCOCCNc1nc(N2CCN(C(=O)[C@H]([C@@H](C)CC)n3cc(CCCCN)nn3)CC2)nc(N2CCN(C(=O)[C@H](CCCCN)n3cc(CC(C)O)nn3)CC2)n1 (stereo not given in full)	none
CCS(=O)(=O)c1nc(S(=O)(=O)c2ccc(C)cc2)c(N2CCOCC2)s1	none | Gli antag conf inactive | SufuKO cytotox inactive | Wnt3a cs inactive
O=C(OCC#CCSc1nnc(-c2cccc3ccccc23)o1)C1CC1	none (no result: 697 NFkB inh, Jurkat NFkB inh, Gli-Sufu block, GalR3 antag)
Cc1ccc(NCC(=O)Nc2cccc(S(=O)(=O)N(C)C)c2)cc1S(=O)(=O)N1CCCCCC1	NR2F2 inh 49 | Gli antag conf inactive | SufuKO cytotox inactive | Wnt3a cs inactive | Gal4-VP16 ctr inactive | NR2F2 inh conf inactive
COc1cc(C=O)c(-c2c(C=O)cc(OC)c3c2OCO3)c2c1OCO2	Gli-Sufu block 63.1 | Gli antag conf inactive | SufuKO cytotox inactive | Wnt3a cs inactive
Cc1ccc(-c2nc(N)sc2CC(=O)OCC(=O)NCCC(C)C)cc1	Gli-Sufu block 58 | Gli antag conf inactive | SufuKO cytotox inactive | Wnt3a cs 31
O=C(CNS(=O)(=O)c1ccc(F)cc1)N1CCN(c2ccccn2)CC1	none (no result: 697 NFkB inh, Jurkat NFkB inh, Gli-Sufu block, GalR3 antag)
Cc1nn(C)cc1/C=C/C(=O)c1ccccc1	Gli-Sufu block 99 | Gli antag conf inactive | SufuKO cytotox inactive | Wnt3a cs inactive
Cc1ccccc1CN1CCCCC(NC(=O)c2cccc(C(F)(F)F)c2)C1=O (stereo not given)	none (no result: 697 NFkB inh, Jurkat NFkB inh, Gli-Sufu block, GalR3 antag)
CCOc1ccc(-n2c(-c3ccccc3)c[n+]3c2CCC3)cc1	Gli-Sufu block 85, NR2F2 inh 55 | Gli antag conf 88 | SufuKO cytotox 33 | Wnt3a cs 41 | Gal4-VP16 ctr inactive | NR2F2 inh conf inactive
COCCSc1nc2c(c(=O)[nH]c(=O)n2C)n1CCCc1ccccc1	none | Gli antag conf inactive | SufuKO cytotox inactive | Wnt3a cs inactive
CC(=O)c1cccc(NS(=O)(=O)c2ccc(-c3cnc(C4CC4)o3)cc2)c1	NR2F2 inh 44 | Gli antag conf 49 | SufuKO cytotox inactive | Wnt3a cs inactive | Gal4-VP16 ctr inactive | NR2F2 inh conf 47
CCOC(=O)c1c(CSc2nc(C)cc(C)c2C#N)n(C)c2cc(Br)c(OC(C)=O)cc12	Gli-Sufu block 79 | Gli antag conf 80 | SufuKO cytotox 38 | Wnt3a cs inactive
CC(C)(C)OC(=O)NCCc1ccccc1/C=C/S(=O)(=O)NC1CCCC1	none (no result: 697 NFkB inh, Jurkat NFkB inh, Gli-Sufu block, GalR3 antag)
Cc1cc2ccccn2c1C(=O)c1ccc(Cl)cc1	none
CC(NCc1ccco1)C(=O)N1CCCC1 (stereo not given)	none (no result: 697 NFkB inh, Jurkat NFkB inh, Gli-Sufu block, GalR3 antag)
Cc1c(C(=O)NCc2ccc3c(c2)OCO3)sc(=O)n1Cc1ccc(S(=O)(=O)N(C)C)cc1	none (no result: 697 NFkB inh, Jurkat NFkB inh, Gli-Sufu block)

Screens (PubChem BioAssay)
